Reference: PubChem BioAssay (Tox21)
Records with an inconclusive call do not appear. The source made the active and inactive calls. Calls follow the shape of the full dose curve.

Target: Retinoic acid receptor RXR-alpha (Homo sapiens) (UniProt P19793)
Assay: qHTS assay to identify small molecule agonists of the RXR signaling pathway (AID 1159527); also: nearly all actives have a fitted effect of over 35% in size
Conditions: HEK293T RXRa-UAS-bla, beta-lactamase ratio, 16 h; series mostly up to 76.8 µM; activation: at the top concentration
Excerpt: U.S. Tox21 Program National Center for Advancing Translational Sciences [NCATS] NIH Chemical Genomics Center [NCGC] U.S. Environmental Protection Agency [EPA] National Institutes of Environmental Health Sciences [NIEHS] National Toxicology Program [NTP] U.S. Food and Drug Administration [FDA] Tox21 Assay Overview: The Retinoid X receptor (RXR), a nuclear hormone receptor expressed in liver, spleen, placenta, epidermis, central nervous system. These receptors are able to form homo and heterodimers with other nuclear receptors and due to this heterodimerizing ability, RXR functions as master regulators producing diverse physiological effects. Three subtypes of RXR exist; alpha, beta and gamma. Retinoid X receptor alpha (RXR-alpha) has potential roles in metabolic signaling pathways, skin alopecia, dermal cysts, cardiac development, insulin sensitization etc. Therefore screening environmental chemicals on RXR-alpha signaling can be used for the studies focused on such therapeutic applications. For quantification of RXR-alpha ligands signaling, GeneBLAzer RXR alpha-UAS-bla HEK 293T (Life Technologies, Carlsbad, CA) cells containing a beta-lactamase reporter-gene under control of Retinoid X receptor-alpha response element were used to screen Tox21 10K library.
Tox21 Assay Protocol Summary: RXR-alpha HEK 293T cells were dispensed at 2,000 cells/6 uL of assay medium containing 2% charcoal-stripped FBS using a Multidrop Combi (ThermoFisher Scientific, Waltham, MA) dispenser. The assay was performed in black wall/clear-bottom 1536-well plates (Greiner Bio-One North America Inc. Monroe, NC). 9-cis retinoic acid was used as a positive control in the agonist mode screen. After the assay plates were incubated at 37 C and 5% CO2 for 5 hr, 23 nL of compounds dissolved in DMSO, positive controls or DMSO only were transferred to the assay plate by a Pintool station (Kalypsys, San Diego, CA). The assay plates were incubated at 37 C and 5% CO2 for 16 hr. One uL of LiveBLAzer B/G FRET substrate (Life Technologies) was added using a Flying Reagent Dispenser (Aurora Discovery, San Diego, CA) and the plates were incubated at room temperature for 2 hr. Fluorescence intensity (405 nm excitation, 460/530 nm emission) was measured using an Envision plate reader (PerkinElmer, Shelton, CT).
% is scaled to controls: 0 for no effect and ±100 for the full control effect.

Sequence of Retinoic acid receptor RXR-alpha (Homo sapiens) (P19793 whole entry, looked up): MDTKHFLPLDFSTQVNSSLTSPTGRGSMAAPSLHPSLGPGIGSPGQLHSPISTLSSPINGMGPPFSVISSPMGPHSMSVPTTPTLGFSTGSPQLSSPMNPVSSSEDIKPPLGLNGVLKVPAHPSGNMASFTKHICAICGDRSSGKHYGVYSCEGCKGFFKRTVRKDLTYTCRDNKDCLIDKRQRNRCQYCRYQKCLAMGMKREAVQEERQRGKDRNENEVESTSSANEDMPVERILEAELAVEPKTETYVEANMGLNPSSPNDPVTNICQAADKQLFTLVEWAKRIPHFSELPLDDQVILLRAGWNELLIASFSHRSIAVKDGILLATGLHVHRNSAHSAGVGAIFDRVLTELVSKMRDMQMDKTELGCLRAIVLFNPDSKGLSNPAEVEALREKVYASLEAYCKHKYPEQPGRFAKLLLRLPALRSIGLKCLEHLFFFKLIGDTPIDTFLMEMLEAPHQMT

Row | SMILES | activation
1 | CCC(C)n1c(=O)[nH]c(C)c(Br)c1=O (stereo not given) | -3.22% (inactive)
2 | CCC(Cl)[N+](=O)[O-] (stereo not given) | 4.42% (inactive)
3 | CN(C)CCc1ccc(O)cc1 | 4.89% [at 35.3 µM] (inactive)
4 | O=NN1CCN(N=O)CC1 | 6.26% (inactive)
5 | C[N+](=O)[O-] | 8.45% (inactive)
6 | CCSC(=O)N(CC)C1CCCCC1 | 11.5% (inactive)
7 | O=C(NCO)NCO | -3.78% (inactive)
8 | CCC1(c2ccccc2)C(=O)NC(=O)NC1=O | 12.8% (inactive)
9 | N#Cc1c(Cl)cccc1Cl | 8.27% (inactive)
10 | N#CCCC#N | 12.4% (inactive)
11 | OCCSCSCCO | 6.88% (inactive)
12 | CN(N=O)C(N)=O | 2.21% (inactive)
13 | CC(=O)C(Cl)Cl | -6.45% (inactive)
14 | O=C1OC(=O)C2C1C1(Cl)C(Cl)=C(Cl)C2(Cl)C1(Cl)Cl (stereo not given) | 2.81% (inactive)
15 | CC(=O)[C@H]1CC[C@H]2[C@@H]3CC[C@H]4C[C@H](O)CC[C@]4(C)[C@H]3C(=O)C[C@]12C | -18.6% [at 35.3 µM] (inactive)
16 | OC(c1ccc(F)cc1)(c1cncnc1)c1ccccc1Cl (stereo not given) | 2.81% (inactive)
17 | COP(N)(=S)Oc1ccccc1C(=O)OC(C)C (stereo not given) | -0.0347% (inactive)
18 | CN1CCC(N(Cc2ccccc2)c2ccccc2)CC1 | -20.9% [at 35.3 µM] (inactive)
19 | Clc1ccccc1N1CCNCC1 | 2.2% [at 35.3 µM] (inactive)
20 | Cc1coc2c1CCC(C)C2 (stereo not given) | -10.3% (inactive)

Row | SMILES | activation
21 | O=C(O)c1ccc2[nH]cc(CCCCN3CC=C(c4ccccc4)CC3)c2c1 | 7.05% [at 35.3 µM] (inactive)
22 | COc1cc(OC)nc(NC(=O)NS(=O)(=O)c2ncccc2C(=O)N(C)C)n1 | -4.55% (inactive)
23 | COc1ncc(F)c2nc(S(=O)(=O)Nc3c(F)cccc3F)nn12 | 3.84% [at 35.3 µM] (inactive)
24 | Oc1c(Cl)cccc1Cl | -6.45% (inactive)
25 | CC(N)=S | -0.919% (inactive)
26 | O=NN1CCCCC1 | 13.3% (inactive)
27 | CCC(=O)C(CCN(C)C)(c1ccccc1)c1ccccc1 | -15.8% [at 35.3 µM] (inactive)
28 | ClC(Cl)(Cl)C(Cl)(Cl)Cl | -7.14% (inactive)
29 | CNCC(=O)c1ccc(O)c(O)c1 | 12.4% [at 35.3 µM] (inactive)
30 | ClCC(Cl)(Cl)Cl | 10.9% (inactive)
31 | O=C1OC(c2ccc(O)c(S(=O)(=O)O)c2)(c2ccc(O)c(S(=O)(=O)O)c2)c2c(Br)c(Br)c(Br)c(Br)c21 | 4.86% [at 35.3 µM] (inactive)
32 | COc1cc(OC)nc(Sc2cccc(Cl)c2C(=O)O)n1 | 9.4% (inactive)
33 | CC(C(=O)c1ccccc1)N(C)C (stereo not given) | 11% [at 35.3 µM] (inactive)
34 | COC(=O)c1ccccc1S(=O)(=O)NC(=O)Nc1nc(C)cc(C)n1 | 10.3% (inactive)
35 | OC(Cn1cncn1)(c1ccc(F)cc1)c1ccccc1F (stereo not given) | 8.64% (inactive)
36 | NC(=O)c1cc([N+](=O)[O-])cc([N+](=O)[O-])c1 | 9.1% [at 35.3 µM] (inactive)
37 | CCC(C)(C)c1cc(-n2nc3ccccc3n2)c(O)c(C(C)(C)CC)c1 | -14.1% (inactive)
38 | CC(C)COP(=O)(OCC(C)C)OCC(C)C | 6.03% (inactive)
39 | Nc1ccccc1Cl | -2.69% (inactive)
40 | CCN(CC)c1nc(C)cc(OP(=S)(OC)OC)n1 | 16.7% (inactive)
